Records with an inconclusive call do not appear. Some structures have more than one record in an assay (separate samples or runs), and their calls can disagree. Active and inactive are the calls of the source. The calls were made as follows, unless noted: active = hit-call score of the fitted dose curve at least 0.9, where 1 is the maximum; inactive = score below 0.9.
Test system: not listed separately
Assay: ATG_TAL_CIS: Attagene CIS-FACTORIAL HepG2 Assay for human TAL Basal Promoter (AID 2282966);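 also: background control endpoint measuring basal TAL promoter reporter mRNA not a specific factor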
Settings: HepG2 Attagene cis-factorial TAL promoter reporter; actives raise or lower the signal
Method in brief: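 Human hepatoma HepG2 cells, transfected with promoter-regulated reporter units, were treated 24 h. Reporter transcript levels, measured through RT-PCR and capillary electrophoresis, were fitted for gain or loss relative to DMSO.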

SMILES	outcome
CC(=O)OC(c1ccccc1)C(Cl)(Cl)Cl (stereo not drawn)	inactive
CC(C)(C)c1cc(O)ccc1O	inactive
CN(CCCC(=O)c1cccnc1)N=O	inactive
O=Cc1cccc(Oc2ccccc2)c1	inactive
Cc1ccc(N)cc1Cl	inactive
O=C(O)C(F)(F)C(F)(F)C(F)(F)C(F)(F)C(F)(F)C(F)(F)F	inactive
CC(C#N)CCC#N (stereo not drawn)	inactive
O=C(CCl)CCl	inactive
CCC(C)c1cccc(C(C)CC)c1O (stereo not drawn)	inactive
ClC1=C(Cl)[C@]2(Cl)[C@H]3[C@H]([C@H]4C=C[C@H]3C4)[C@@]1(Cl)C2(Cl)Cl	inactive
CC(C)CCCCCCOC(=O)c1ccccc1C(=O)OCCCCCCC(C)C	inactive
O=P(O)(O)CN(CP(=O)(O)O)CP(=O)(O)O	inactive
CCc1ccccc1N	inactive

Test system: not listed separately
Assay: ATG_VDRE_CIS: Attagene CIS-FACTORIAL HepG2 Assay for human Vitamin D Receptor Element (VDRE) (AID 2282968)
Settings: HepG2 VDRE cis-reporter transcription, actives raise or lower the signal
Method in brief: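 Measures endogenous factor activity through cis-element-driven reporter transcripts in transiently transfected HepG2. Cells are treated 24 h; reporter mRNA is quantified by RT-PCR and capillary electrophoresis; fitting is bidirectional.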

SMILES	outcome	AC50
CNC	inactive	–
Clc1ccc(C2(Cn3cncn3)CC(Br)CO2)c(Cl)c1 (stereo not drawn)	–	6.89 µM (active)
CCSC(C)CC1CC(=O)C(C(CC)=NOC/C=C/Cl)=C(O)C1 (stereo not drawn)	–	11.3 µM (active)
CC(C)(OO)c1ccccc1	inactive	–
CCCCCCCCSC(=O)Oc1cc(Cl)nnc1-c1ccccc1	–	100 µM (active)
CC(=O)[O][Hg][c]1ccccc1	–	3.71 µM (active)
Cn1sc(Cl)cc1=O	inactive	–
CCC(C)(C)c1ccc(O)c(C(C)(C)CC)c1	–	15.9 µM (active)
CCOP(=S)(OCC)SCCS(=O)(=O)CC	inactive	–
NC(=O)O	inactive	–
CC1(C)Cc2cccc(O)c2O1	inactive	–
CC12CC1(C)C(=O)N(c1cc(Cl)cc(Cl)c1)C2=O (stereo not drawn)	inactive	8.04 µM (active)
ClCC(Cl)CCl	inactive	–
COC(=O)Cc1ccccc1	inactive	–
COc1cc2c(cc1OC)[C@@]13CCN4CC5=CCO[C@H]6CC(=O)N2[C@H]1[C@H]6[C@H]5C[C@H]43	inactive	–
Clc1nc(Cl)nc(Cl)n1	inactive	–
O=C(OC1CCCCC1)c1ccccc1C(=O)OC1CCCCC1	–	2.82 µM (active)

SMILES	outcome	AC50
OCC(O)CCl (stereo not drawn)	inactive	–
CC(=[OH+])/C=C(/C)[O-].CC(=[OH+])/C=C(/C)[O-].CC(=[OH+])/C=C(/C)[O-].[Fe]	inactive	–
N#CCc1ccc(Cl)cc1	inactive	–
C[C@]12CC[C@H](O)CC1=CC[C@@H]1[C@@H]2CC[C@]2(C)C(=O)CC[C@@H]12	inactive	–
CC(=O)OC(c1ccccc1)C(Cl)(Cl)Cl (stereo not drawn)	inactive	–
CN(CCCC(=O)c1cccnc1)N=O	inactive	–
O=Cc1cccc(Oc2ccccc2)c1	inactive	–
Cc1ccc(N)cc1Cl	inactive	–
O=C(O)C(F)(F)C(F)(F)C(F)(F)C(F)(F)C(F)(F)C(F)(F)F	inactive	–
CC(C#N)CCC#N (stereo not drawn)	inactive	–
O=C(CCl)CCl	–	45.4 µM (active)
CCC(C)c1cccc(C(C)CC)c1O (stereo not drawn)	inactive	–
ClC1=C(Cl)[C@]2(Cl)[C@H]3[C@H]([C@H]4C=C[C@H]3C4)[C@@]1(Cl)C2(Cl)Cl	inactive	–
CC(C)CCCCCCOC(=O)c1ccccc1C(=O)OCCCCCCC(C)C	inactive	–
O=P(O)(O)CN(CP(=O)(O)O)CP(=O)(O)O	inactive	–
CCc1ccccc1N	inactive	–

Biological target: Nuclear receptor subfamily 1 group I member 3 (Homo sapiens) (UniProt Q14994)
Sequence (Q14994 whole entry, looked up): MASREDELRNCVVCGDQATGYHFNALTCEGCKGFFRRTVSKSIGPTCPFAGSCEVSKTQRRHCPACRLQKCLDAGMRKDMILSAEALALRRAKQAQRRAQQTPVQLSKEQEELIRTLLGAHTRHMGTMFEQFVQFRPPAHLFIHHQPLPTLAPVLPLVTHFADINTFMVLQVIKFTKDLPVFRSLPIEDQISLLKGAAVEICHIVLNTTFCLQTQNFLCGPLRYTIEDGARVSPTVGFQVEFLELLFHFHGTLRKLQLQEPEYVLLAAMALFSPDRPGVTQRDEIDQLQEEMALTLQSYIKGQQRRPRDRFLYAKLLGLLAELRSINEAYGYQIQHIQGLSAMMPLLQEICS
Assay: ATG_CAR_TRANS: Attagene TRANS-FACTORIAL HepG2 Assay for human Constitutive Androstane Receptor (CAR) (AID 2282969; active = hit-call score of the fitted dose curve at least 0.9, where 1 is the maximum;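 also: activators raise reporter mRNA above DMSO so AC50 marks induction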)
Settings: HepG2 Attagene TRANS-FACTORIAL CAR reporter
Method in brief: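 Signal is reporter mRNA induction relative to DMSO, measured 24 h after dosing by RT-PCR with fluorescent primer extension and capillary electrophoresis. Human HepG2 liver cells carried transiently transfected chimeric NR-Gal4/GAL4-UAS reporter constructs.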

SMILES	AC50	outcome
CCC(C)(C)c1ccc(O)c(C(C)(C)CC)c1	33.4 µM (active)	–
NC(=O)O	–	inactive
CC12CC1(C)C(=O)N(c1cc(Cl)cc(Cl)c1)C2=O (stereo not drawn)	–	inactive
COC(=O)Cc1ccccc1	–	inactive
N#Cc1ccccn1	–	inactive
CN(CCCC(=O)c1cccnc1)N=O	–	inactive
O=Cc1cccc(Oc2ccccc2)c1	–	inactive
Cc1ccc(N)cc1Cl	–	inactive
ClC1=C(Cl)[C@]2(Cl)[C@H]3[C@H]([C@H]4C=C[C@H]3C4)[C@@]1(Cl)C2(Cl)Cl	–	inactive
CC(C)CCCCCCOC(=O)c1ccccc1C(=O)OCCCCCCC(C)C	–	inactive
CCc1ccccc1N	–	inactive

Biological target: Estrogen receptor (Homo sapiens) (UniProt P03372)
Sequence (P03372 whole entry, looked up): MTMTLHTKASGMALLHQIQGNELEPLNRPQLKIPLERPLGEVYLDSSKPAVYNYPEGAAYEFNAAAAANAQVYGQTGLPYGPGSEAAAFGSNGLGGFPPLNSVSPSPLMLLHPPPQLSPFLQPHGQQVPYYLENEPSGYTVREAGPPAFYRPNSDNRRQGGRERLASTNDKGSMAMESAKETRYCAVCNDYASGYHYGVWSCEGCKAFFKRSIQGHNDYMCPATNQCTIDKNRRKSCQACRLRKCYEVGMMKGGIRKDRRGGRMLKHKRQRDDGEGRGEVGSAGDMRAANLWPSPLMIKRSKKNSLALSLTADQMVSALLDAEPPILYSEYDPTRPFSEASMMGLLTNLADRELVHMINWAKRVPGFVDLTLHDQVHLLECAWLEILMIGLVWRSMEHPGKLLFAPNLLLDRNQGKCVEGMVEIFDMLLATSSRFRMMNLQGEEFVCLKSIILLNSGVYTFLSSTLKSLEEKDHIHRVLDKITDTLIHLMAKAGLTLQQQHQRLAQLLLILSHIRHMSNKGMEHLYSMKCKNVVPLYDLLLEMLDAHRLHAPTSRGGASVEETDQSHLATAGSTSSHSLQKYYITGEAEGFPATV
Assay: ATG_ERa_TRANS: Attagene TRANS-FACTORIAL HepG2 Assay for human Estrogen Receptor alpha (ERa) (AID 2282970; active = hit-call score of the fitted dose curve at least 0.9, where 1 is the maximum)
Settings: HepG2 Attagene TRANS ERa GAL4 reporter, mRNA
Method in brief: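 Signal derives from fluorescence of labelled reporter PCR fragments separated by capillary electrophoresis. HepG2 cells transiently carrying multiple GAL4-UAS reporter units were treated 24 hours, and induction above DMSO baseline was fitted as activity.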

SMILES	outcome	AC50
CNC	inactive	–
Clc1ccc(C2(Cn3cncn3)CC(Br)CO2)c(Cl)c1 (stereo not drawn)	–	6.86 µM (active)
CCSC(C)CC1CC(=O)C(C(CC)=NOC/C=C/Cl)=C(O)C1 (stereo not drawn)	inactive	–
CC(C)(OO)c1ccccc1	–	100 µM (active)
CCCCCCCCSC(=O)Oc1cc(Cl)nnc1-c1ccccc1	inactive	–
Cn1sc(Cl)cc1=O	inactive	–
CCC(C)(C)c1ccc(O)c(C(C)(C)CC)c1	–	33.4 µM (active)
CCOP(=S)(OCC)SCCS(=O)(=O)CC	inactive	–
NC(=O)O	inactive	–
CC1(C)Cc2cccc(O)c2O1	inactive	–
COc1cc2c(cc1OC)[C@@]13CCN4CC5=CCO[C@H]6CC(=O)N2[C@H]1[C@H]6[C@H]5C[C@H]43	inactive	–
Clc1nc(Cl)nc(Cl)n1	inactive	–
Cc1cc(=O)[nH]o1	inactive	–
O=C(OC1CCCCC1)c1ccccc1C(=O)OC1CCCCC1	–	3.1 µM (active)
CC(=[OH+])/C=C(/C)[O-].CC(=[OH+])/C=C(/C)[O-].CC(=[OH+])/C=C(/C)[O-].[Fe]	inactive	–
N#CCc1ccc(Cl)cc1	inactive	–
CC(=O)OC(c1ccccc1)C(Cl)(Cl)Cl (stereo not drawn)	–	34.8 µM (active)
CC(C)(C)c1cc(O)ccc1O	–	33.6 µM (active)
O=Cc1cccc(Oc2ccccc2)c1	–	26.6 µM (active)
Cc1ccc(N)cc1Cl	inactive	–
O=C(CCl)CCl	inactive	–
CCC(C)c1cccc(C(C)CC)c1O (stereo not drawn)	–	24.4 µM (active)
ClC1=C(Cl)[C@]2(Cl)[C@H]3[C@H]([C@H]4C=C[C@H]3C4)[C@@]1(Cl)C2(Cl)Cl	–	8.38 µM (active)
O=P(O)(O)CN(CP(=O)(O)O)CP(=O)(O)O	inactive	–
CCc1ccccc1N	inactive	–

Source: PubChem BioAssay (EPA / NIEHS)
